Source: PubChem BioAssay (Tox21)
Values joined by “and” are separate entries in the source; they are usually repeats but may differ in a detail not shown here. Equal entries are not always repeated. Records with an inconclusive call do not appear. More than one record can exist for a structure, and the calls need not agree. Active and inactive are the calls of the source. Unless noted, calls come from the whole dose curve; as a rule, active = well fitted curve in the direction sought with a large enough effect in the repeat runs; inconclusive = weak or mixed curves; inactive = no such curve, though single readings can be large; an effect the other way counts as inactive or inconclusive.

Legend:
[1] = qHTS assay to identify small molecule agonists of the TGF-beta/Smad signaling pathway (AID 1346859; active = well fitted activation curve with a large enough effect in the signal ratio in the repeat runs, not every such curve was filed as active; the % refers to the signal ratio; note: series mostly up to about 77 µM)
Summary of the method: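 Each well held 4,000 SBE-bla HEK 293T cells incubated overnight before compound addition; 5 hr later the cleavable FRET substrate went on for 2 hr at room temperature, and fluorescence was read at two emissions.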

[2] = Human pregnane X receptor (PXR) small molecule agonists, qHTS cell viability counter screen (AID 1346977); note: nearly all actives have a fitted effect of over 50% in size; note: potency is the fitted concentration of half-maximal effect
Summary of the method: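 Tox21 qHTS format; PXR-Luc HepG2, 2,000/well, charcoal-stripped FBS 5%. Cpd exposure 24hr. Read: CellTiter-Fluor fluorescence, multiplexed with luciferase.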

[3] = Caspase-3/7 induction in HepG2 cells by small molecules, qHTS assay (AID 1346978); note: nearly all actives have a fitted effect of over 15% in size; note: potency is the fitted concentration of half-maximal effect
Summary of the method: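 Caspase-3/7 induction was measured by Caspase-Glo 3/7 luminescence (30 min, room temperature) after a 17 hr compound exposure of wild-type HepG2 cells seeded at 2,000 per well and pre-incubated 5 hr.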

[4] = Caspase-3/7 induction in CHO-K1 cells by small molecules, qHTS cell viability counter screen (AID 1346979); note: nearly all actives have a fitted effect of over 35% in size; note: potency is the fitted concentration of half-maximal effect
Summary of the method: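 CellTiter-Fluor viability check, qHTS format: wild-type CHO-K1, 16hr compound treatment, 1hr reagent incubation, fluorescence read.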

[5] = Caspase-3/7 induction in CHO-K1 cells by small molecules, qHTS assay (AID 1346980); note: nearly all actives have a fitted effect of over 15% in size
Summary of the method: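 Luminescent Caspase-Glo 3/7 read (30min, room temperature) quantified apoptosis induction. Cells were wild-type CHO-K1, treated with compound for 17hr at 37 C and 5% CO2.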

[6] = Caspase-3/7 induction in HepG2 cells by small molecules, qHTS cell viability counter screen (AID 1346981); note: series mostly up to about 92 µM; nearly all actives have a fitted effect of over 30% in size
Summary of the method: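 Steps: seed 2,000 HepG2 cells per well; incubate 5 hr at 37 C; pin-add compounds in DMSO; incubate 16 hr; add CellTiter-Fluor; after 1 hr at 37 C and 5% CO2, read fluorescence.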

[7] = target: Nuclear receptor subfamily 1 group I member 2 (Homo sapiens) (UniProt O75469); assay: Human pregnane X receptor (PXR) small molecule agonists, qHTS assay (AID 1346982); note: nearly all actives have a fitted effect of over 35% in size; note: potency is the fitted concentration of half-maximal effect
Summary of the method: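 Agonist mode qHTS: PXR-Luc HepG2 cells plated 5 hr before DMSO-dissolved compounds were pinned in, cultured 24 hr at 37 C, 5% CO2; ONE-Glo luminescence readout.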

[8] = target: Cytochrome P450 2D6 (Homo sapiens) (UniProt P10635); assay: Cytochrome P450 Family 2 Subfamily D Member 6 (CYP2D6) small molecule antagonists: luciferase reporter qHTS assay (AID 1671196); note: nearly all actives have a fitted effect of over 50% in size; note: potency is the fitted concentration of half-maximal effect; for activity change, negative = inhibition: series mostly up to about 120 µM
Summary of the method: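 P450-Glo format: CYP2D6 converts a proluciferin substrate to luciferin in an NADPH-driven reaction lasting 1 h at room temperature. Light output, proportional to CYP2D6 activity, reflects interference by test chemicals.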

[9] = target: Cytochrome P450 2C19 (Homo sapiens) (UniProt P33261); assay: Cytochrome P450 Family 2 Subfamily C Member 19 (CYP2C19) small molecule antagonists: luciferase reporter qHTS assay (AID 1671197); note: nearly all actives have a fitted effect of over 65% in size; note: potency is the fitted concentration of half-maximal effect; for activity change, negative = inhibition: series mostly up to about 120 µM
Summary of the method: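 Inhibition of CYP2C19 was scored from loss of luminescence in a P450-Glo proluciferin substrate assay, NADPH-started and run 1 h at 37C, with ketoconazole as positive control.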

[10] = target: Cytochrome P450 1A2 (Homo sapiens) (UniProt P05177); assay: Cytochrome P450 Family 1 Subfamily A Member 2 (CYP1A2) small molecule antagonists: luciferase reporter qHTS assay (AID 1671199); note: nearly all actives have a fitted effect of over 50% in size; note: potency is the fitted concentration of half-maximal effect; for activity change, negative = inhibition: series mostly up to about 120 µM
Summary of the method: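 Inhibition of CYP1A2 conversion of proluciferin to luciferin, detected by luminescence. Reaction run 1 h at room temperature with NADPH regeneration after brief compound preincubation.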

[11] = target: Voltage-gated inwardly rectifying potassium channel KCNH2 (Homo sapiens) (UniProt Q12809); assay: Human Ether-a-go-go-Related Gene (hERG) channel small molecule antagonists: fluorescence cell-based qHTS assay (AID 1671200);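 note: hERG-expressing U2OS cells given a thallium stimulus after FluxOR II dye loading; series mostly up to about 77 µM; nearly all actives have a fitted effect of over 50% in size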
Summary of the method: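 Kinetic two-minute fluorescence traces, sampled at 1 s, were collected following thallium stimulus of U2OS cells (1000 per well) that had been cultured overnight at 37 C and loaded with FluxOR II.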

[12] = target: Cytochrome P450 3A4 (Homo sapiens) (UniProt P08684); assay: Cytochrome P450 Family 3 Subfamily A Member 4 (CYP3A4) small molecule antagonists: luciferase reporter qHTS assay (AID 1671201)
Summary of the method: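 Proluciferin-to-luciferin conversion by CYP3A4, NADPH-regenerated, 1 h RT; luminescence read as RLU. Ketoconazole as control.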

[13] = target: Thyrotropin-releasing hormone receptor (Homo sapiens) (UniProt P34981); assay: qHTS assay to identify small molecule agonists of the thyrotropin-releasing hormone receptor (TRHR) signaling pathway (AID 1346891; calls by dose curve; note: series mostly up to about 58 µM)
Summary of the method: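 Screening of agonists relied on calcium signalling in HEK293 cells expressing human TRHR: dye loading 2 h at 37 °C preceded compound addition and a 3-min fluorescence time course.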

[14] = target: Thyrotropin-releasing hormone receptor (Homo sapiens) (UniProt P34981); assay: qHTS assay to identify small molecule antagonists of the thyrotropin-releasing hormone receptor (TRHR) signaling pathway (AID 1346877; active = well fitted inhibition curve with a large enough effect in the repeat runs, not every such curve was filed as active; note: series mostly up to about 51 µM)
Summary of the method: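 Cells (TRHR-HEK293) are plated and kept 18 h at 37 °C/5% CO2. A calcium-sensitive dye is added for 2 h, compound follows for 5 min at room temperature, and TRH is then given at 1 nM final.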

[15] = target: Cytochrome P450 2C9 (Homo sapiens) (UniProt P11712); assay: Cytochrome P450 Family 2 Subfamily C Member 9 (CYP2C9) small molecule antagonists: luciferase reporter qHTS assay (AID 1671198)
Summary of the method: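 Enzyme-substrate mix preincubated with compound 10 min at room temperature; reaction started with NADPH regeneration solution, 1 h 37C. Luminescent luciferin product read after 20 min detection reagent.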

[16] = target: Nuclear receptor subfamily 1 group I member 2 (Rattus norvegicus) (UniProt Q9R1A7); assay: Rat pregnane X receptor (rPXR) activation by small molecules, qHTS assay (AID 1346983); details: rPXR luciferase reporter cells, One-Glo luminescence, 24 h; max activation: stronger effect = higher value; note: nearly all actives have a fitted effect of over 20% in size
Summary of the method: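 Luminescent readout (One-Glo luciferase, 30 min room temperature) followed 24 hr compound treatment at 37 C of rPXR cells plated 2,000 per well and preincubated 5hr; qHTS format with compounds delivered in DMSO.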

[17] = target: Nuclear receptor subfamily 1 group I member 2 (Homo sapiens) (UniProt O75469); assay: CYP3A4 induction through human pregnane X receptor (PXR) by small molecules, qHTS assay (AID 1346984); note: nearly all actives have a fitted effect of over 40% in size
Summary of the method: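 Steps: seed DPX-2 cells, 5 hr at 37C; pin-transfer compounds; 24 hr at 37C; add Luciferin-IPA (3uM final), 3 hr at 37C; add One-Glo, 30 min RT; read luminescence.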

[18] = target: Nuclear receptor subfamily 1 group I member 2 (Homo sapiens) (UniProt O75469); assay: Human pregnane X receptor (PXR) activation by small molecules, qHTS assay (AID 1346985); note: nearly all actives have a fitted effect of over 40% in size
Summary of the method: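 DPX-2 cells (HepG2 co-transfected with a PXR response element and a CYP3A4-promoter luciferase construct) were seeded at 2,000 per well, rested 5 hr at 37C, then exposed to DMSO-dissolved compounds for 24 hr. Activation was read as luciferase luminescence.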
% is set by controls: 0 for no effect and ±100 for the full control effect.

Nuclear receptor subfamily 1 group I member 2 (Homo sapiens), sequence (O75469 whole entry, looked up): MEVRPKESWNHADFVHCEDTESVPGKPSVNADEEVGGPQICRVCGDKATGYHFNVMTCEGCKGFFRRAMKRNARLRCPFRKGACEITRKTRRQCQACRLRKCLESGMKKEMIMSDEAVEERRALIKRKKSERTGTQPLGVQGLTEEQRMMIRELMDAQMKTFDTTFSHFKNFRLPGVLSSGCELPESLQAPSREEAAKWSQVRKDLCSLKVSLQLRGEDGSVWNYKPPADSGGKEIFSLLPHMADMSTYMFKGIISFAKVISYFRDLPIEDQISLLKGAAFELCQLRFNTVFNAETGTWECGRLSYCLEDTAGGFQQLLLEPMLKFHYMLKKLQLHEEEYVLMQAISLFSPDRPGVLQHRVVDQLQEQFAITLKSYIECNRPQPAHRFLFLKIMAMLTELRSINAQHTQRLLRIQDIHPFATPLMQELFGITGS
Cytochrome P450 2D6 (Homo sapiens), sequence (P10635 whole entry, looked up): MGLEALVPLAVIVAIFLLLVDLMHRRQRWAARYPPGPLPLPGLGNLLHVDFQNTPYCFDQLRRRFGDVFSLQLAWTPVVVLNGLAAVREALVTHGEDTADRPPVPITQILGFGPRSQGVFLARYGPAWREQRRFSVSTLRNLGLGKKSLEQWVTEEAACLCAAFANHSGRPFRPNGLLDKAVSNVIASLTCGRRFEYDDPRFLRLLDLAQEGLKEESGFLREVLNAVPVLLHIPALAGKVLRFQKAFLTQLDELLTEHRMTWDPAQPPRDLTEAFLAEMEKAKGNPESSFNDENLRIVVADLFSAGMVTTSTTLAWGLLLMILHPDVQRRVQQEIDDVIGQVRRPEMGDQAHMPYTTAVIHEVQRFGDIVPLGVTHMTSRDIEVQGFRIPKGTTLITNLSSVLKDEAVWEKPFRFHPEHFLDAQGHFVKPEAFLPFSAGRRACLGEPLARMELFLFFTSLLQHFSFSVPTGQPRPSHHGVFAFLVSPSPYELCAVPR
Voltage-gated inwardly rectifying potassium channel KCNH2 (Homo sapiens), sequence (Q12809 whole entry, looked up): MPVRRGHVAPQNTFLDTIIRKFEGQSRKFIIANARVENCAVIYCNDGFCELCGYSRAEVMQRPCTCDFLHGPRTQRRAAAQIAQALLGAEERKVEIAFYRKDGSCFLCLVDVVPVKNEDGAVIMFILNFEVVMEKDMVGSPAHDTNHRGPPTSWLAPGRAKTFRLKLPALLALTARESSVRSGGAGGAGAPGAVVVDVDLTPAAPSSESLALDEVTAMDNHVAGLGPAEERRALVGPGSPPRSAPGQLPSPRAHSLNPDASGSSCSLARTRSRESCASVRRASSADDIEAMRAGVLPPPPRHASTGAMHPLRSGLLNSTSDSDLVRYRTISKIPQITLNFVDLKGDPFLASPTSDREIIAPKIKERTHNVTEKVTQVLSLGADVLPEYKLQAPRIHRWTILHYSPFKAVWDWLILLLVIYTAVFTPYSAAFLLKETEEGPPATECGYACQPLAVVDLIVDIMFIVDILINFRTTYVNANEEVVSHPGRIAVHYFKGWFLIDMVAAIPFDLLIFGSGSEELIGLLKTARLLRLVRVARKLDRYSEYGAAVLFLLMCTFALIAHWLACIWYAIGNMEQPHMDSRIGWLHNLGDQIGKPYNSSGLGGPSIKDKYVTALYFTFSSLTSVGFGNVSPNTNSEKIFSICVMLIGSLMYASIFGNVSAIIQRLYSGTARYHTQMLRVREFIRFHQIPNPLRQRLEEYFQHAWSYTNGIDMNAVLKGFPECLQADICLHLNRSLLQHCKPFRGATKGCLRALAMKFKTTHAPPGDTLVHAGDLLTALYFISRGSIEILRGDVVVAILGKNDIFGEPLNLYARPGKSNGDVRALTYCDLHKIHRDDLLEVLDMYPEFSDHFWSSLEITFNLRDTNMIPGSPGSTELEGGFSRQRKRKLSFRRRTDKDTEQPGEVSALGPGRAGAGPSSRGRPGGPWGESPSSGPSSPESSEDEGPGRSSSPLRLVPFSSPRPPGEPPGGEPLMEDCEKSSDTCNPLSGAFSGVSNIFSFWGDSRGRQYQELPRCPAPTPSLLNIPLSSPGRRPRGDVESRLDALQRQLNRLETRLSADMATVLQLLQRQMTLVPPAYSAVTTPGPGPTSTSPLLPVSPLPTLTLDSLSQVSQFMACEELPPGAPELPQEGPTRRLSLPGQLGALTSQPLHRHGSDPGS
Cytochrome P450 2C9 (Homo sapiens), sequence (P11712 whole entry, looked up): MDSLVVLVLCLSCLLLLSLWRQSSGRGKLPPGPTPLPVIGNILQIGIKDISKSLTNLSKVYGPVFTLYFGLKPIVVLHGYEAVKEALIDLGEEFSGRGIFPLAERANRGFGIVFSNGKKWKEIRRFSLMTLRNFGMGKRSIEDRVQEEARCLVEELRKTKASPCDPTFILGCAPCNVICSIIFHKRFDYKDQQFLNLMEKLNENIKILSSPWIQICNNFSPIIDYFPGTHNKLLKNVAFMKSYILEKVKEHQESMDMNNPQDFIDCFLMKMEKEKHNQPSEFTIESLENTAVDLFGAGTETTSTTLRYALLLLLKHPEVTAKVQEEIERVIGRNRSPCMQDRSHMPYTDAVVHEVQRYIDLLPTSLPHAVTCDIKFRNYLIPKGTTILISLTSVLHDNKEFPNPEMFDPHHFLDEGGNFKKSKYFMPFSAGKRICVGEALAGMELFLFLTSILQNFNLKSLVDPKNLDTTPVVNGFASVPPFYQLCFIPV
Cytochrome P450 1A2 (Homo sapiens), sequence (P05177 whole entry, looked up): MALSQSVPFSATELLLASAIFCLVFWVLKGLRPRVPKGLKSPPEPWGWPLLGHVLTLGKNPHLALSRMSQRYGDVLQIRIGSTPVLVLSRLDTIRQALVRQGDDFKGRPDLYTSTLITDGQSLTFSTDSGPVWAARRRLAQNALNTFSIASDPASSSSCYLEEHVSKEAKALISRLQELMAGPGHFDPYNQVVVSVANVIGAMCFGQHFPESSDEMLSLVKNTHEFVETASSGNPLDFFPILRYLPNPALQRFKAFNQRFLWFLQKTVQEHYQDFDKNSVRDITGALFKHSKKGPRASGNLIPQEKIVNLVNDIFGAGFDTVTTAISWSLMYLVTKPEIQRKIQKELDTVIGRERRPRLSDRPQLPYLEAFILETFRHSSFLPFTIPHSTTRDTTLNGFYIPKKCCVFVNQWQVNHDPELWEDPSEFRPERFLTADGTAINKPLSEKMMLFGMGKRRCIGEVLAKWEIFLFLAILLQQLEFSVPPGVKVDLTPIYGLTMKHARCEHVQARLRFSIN
Thyrotropin-releasing hormone receptor (Homo sapiens), sequence (P34981 whole entry, looked up): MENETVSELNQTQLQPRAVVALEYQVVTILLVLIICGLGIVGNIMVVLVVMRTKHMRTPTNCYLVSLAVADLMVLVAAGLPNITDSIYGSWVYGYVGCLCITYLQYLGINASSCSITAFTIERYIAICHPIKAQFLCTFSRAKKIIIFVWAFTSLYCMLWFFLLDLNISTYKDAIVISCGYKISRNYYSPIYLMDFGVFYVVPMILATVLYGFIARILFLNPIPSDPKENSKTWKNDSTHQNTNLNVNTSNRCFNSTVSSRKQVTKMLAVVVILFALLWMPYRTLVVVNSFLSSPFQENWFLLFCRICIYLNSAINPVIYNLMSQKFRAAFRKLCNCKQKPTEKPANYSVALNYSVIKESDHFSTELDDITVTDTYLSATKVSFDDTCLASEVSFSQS
Cytochrome P450 2C19 (Homo sapiens), sequence (P33261 whole entry, looked up): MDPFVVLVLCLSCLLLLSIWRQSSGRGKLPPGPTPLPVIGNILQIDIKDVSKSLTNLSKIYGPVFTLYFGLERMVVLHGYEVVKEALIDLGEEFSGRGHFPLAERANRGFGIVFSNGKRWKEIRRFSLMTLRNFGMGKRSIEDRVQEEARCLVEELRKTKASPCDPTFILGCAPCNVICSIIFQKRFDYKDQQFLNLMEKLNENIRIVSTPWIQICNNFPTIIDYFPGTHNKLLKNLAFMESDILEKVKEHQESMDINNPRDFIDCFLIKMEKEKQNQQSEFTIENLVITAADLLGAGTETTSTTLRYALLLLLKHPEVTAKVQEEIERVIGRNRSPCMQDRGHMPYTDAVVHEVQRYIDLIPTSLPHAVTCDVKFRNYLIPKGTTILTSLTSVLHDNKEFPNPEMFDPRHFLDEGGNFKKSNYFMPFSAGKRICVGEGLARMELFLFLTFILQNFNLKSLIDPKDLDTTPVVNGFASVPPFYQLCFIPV
Cytochrome P450 3A4 (Homo sapiens), sequence (P08684 whole entry, looked up): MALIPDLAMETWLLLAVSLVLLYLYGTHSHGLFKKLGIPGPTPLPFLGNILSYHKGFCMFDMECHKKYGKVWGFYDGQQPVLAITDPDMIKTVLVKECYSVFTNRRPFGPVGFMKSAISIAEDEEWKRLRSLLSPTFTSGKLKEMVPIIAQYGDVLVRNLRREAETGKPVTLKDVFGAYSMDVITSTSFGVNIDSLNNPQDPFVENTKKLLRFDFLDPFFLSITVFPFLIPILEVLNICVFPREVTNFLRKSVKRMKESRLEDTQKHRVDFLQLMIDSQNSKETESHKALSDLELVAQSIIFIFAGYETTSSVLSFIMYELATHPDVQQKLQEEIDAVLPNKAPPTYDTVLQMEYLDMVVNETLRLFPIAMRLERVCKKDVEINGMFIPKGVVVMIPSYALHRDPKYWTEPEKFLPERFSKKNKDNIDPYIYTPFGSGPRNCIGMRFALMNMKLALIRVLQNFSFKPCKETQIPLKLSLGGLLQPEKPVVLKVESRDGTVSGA
Nuclear receptor subfamily 1 group I member 2 (Rattus norvegicus), sequence (Q9R1A7 whole entry, looked up): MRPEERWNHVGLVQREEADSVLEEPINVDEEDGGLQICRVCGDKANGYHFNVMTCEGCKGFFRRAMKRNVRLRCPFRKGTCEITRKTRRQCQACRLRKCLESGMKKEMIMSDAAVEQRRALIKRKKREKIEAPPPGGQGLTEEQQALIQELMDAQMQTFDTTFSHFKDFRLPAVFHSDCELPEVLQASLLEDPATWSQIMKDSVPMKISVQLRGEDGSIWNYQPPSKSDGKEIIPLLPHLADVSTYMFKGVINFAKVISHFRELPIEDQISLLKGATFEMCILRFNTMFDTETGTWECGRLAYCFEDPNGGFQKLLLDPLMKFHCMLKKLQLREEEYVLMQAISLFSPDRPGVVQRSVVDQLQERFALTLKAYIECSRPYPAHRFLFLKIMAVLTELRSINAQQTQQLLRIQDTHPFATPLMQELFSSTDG

CCCCCCOCCO
inactive: outcome [1] | Potency [2] | Potency [3] | Potency [4] | outcome [5] | Potency [6] | Potency [7] | Potency [8] | Potency [9] | Potency [10] | outcome [11] | Potency [12]

CCCCN(CCCC)CCCC
35.5 µM (active) and inactive: Potency [10]
inactive: outcome [1] | Potency [2] | Potency [3] | Potency [4] | outcome [5] | Potency [6] | Potency [7] | Potency [8] | outcome [11] | Potency [12]

O=S1(=O)CC=CC1
inactive: outcome [1] | outcome [13] | outcome [5] | Potency [6] | Potency [8] | Potency [9] | Potency [10] | outcome [11] | Potency [12]
52.6 µM (active) and inactive: Potency [7]
39.8 µM (active) and inactive: Potency [2]
29.6 µM (active) and inactive: Potency [4]
59 µM (active) and inactive: Potency [3]

O=C(Oc1ccccc1)c1ccccc1
active: Potency [10] 31.7 µM
inactive: outcome [1] | Potency [14] | Potency [2] | Potency [3] | Potency [4] | outcome [5] | Potency [6] | Potency [7] | Potency [8] | Potency [9] | Potency [15] | outcome [11] | Potency [12]

Cc1ccc(N(C)C)cc1
inactive and 50.2 µM (active): Potency [9]
inactive and 35.6 µM (active): Potency [8]
inactive: outcome [1] | Potency [14] | outcome [13] | Potency [2] | Potency [3] | Potency [4] | outcome [5] | Potency [6] | Potency [7] | Potency [15] | Potency [10] | outcome [11] | Potency [12]

COS(C)(=O)=O
inactive: outcome [1] | Potency [14] | Potency [2] | Potency [3] | Potency [4] | outcome [5] | Potency [6] | Potency [7] | Potency [8] | Potency [9] | Potency [15] | Potency [10] | outcome [11] | Potency [12]

C#CCN(C)Cc1ccccc1
inactive: outcome [1] | outcome [13] | Potency [2] | Potency [3] | Potency [4] | outcome [5] | Potency [6] | Potency [7] | max activation [16] -0.422% | outcome [17] | Potency [18] | Potency [9] | outcome [11] | Potency [12]

O=C=NCCCCCCN=C=O
69.4 µM (active) and inactive: Potency [9]
47.5 µM (active) and inactive: Potency [7]
53.3 µM (active) and inactive: Potency [4]
inactive: outcome [1] | Potency [14] | outcome [13] | Potency [2] | Potency [3] | outcome [5] | Potency [6] | Potency [8] | Potency [10] | outcome [11] | Potency [12]

O=C(O)c1cc(C(=O)O)cc(S(=O)(=O)O)c1
inactive: outcome [1] | Potency [2] | Potency [3] | Potency [4] | outcome [5] | Potency [6] | Potency [7] | Potency [9] | outcome [11] | Potency [12]
inactive and 39.9 µM (active): Potency [10]
active: Potency [8] 36 µM

CCCCCCCCC/C=C/CC1CC(=O)OC1=O (stereo not drawn)
inactive and 39.9 µM (active): Potency [8]
inactive: outcome [1] | Potency [2] | Potency [3] | Potency [4] | outcome [5] | Potency [6] | Potency [7] | Potency [10] | outcome [11] | Potency [12]

C[Si](O[Si](C)(C)C)O[Si](C)(C)C
inactive: outcome [1] | Potency [14] | Potency [2] | Potency [3] | Potency [4] | outcome [5] | Potency [6] | Potency [7] | Potency [8] | Potency [9] | Potency [15] | Potency [10] | outcome [11] | Potency [12]

Fc1ccc(Br)cc1
40.3 µM (active) and inactive: Potency [10]
71.7 µM (active) and inactive: Potency [9]
inactive: outcome [1] | Potency [14] | Potency [2] | Potency [3] | Potency [4] | outcome [5] | Potency [6] | Potency [7] | Potency [8] | Potency [15] | outcome [11] | Potency [12]

CCN(CC)CCCC(C)Nc1ccnc2cc(Cl)ccc12 (stereo not drawn)
active: Potency [2] 13 µM
inactive: activation [1] 1.95% [at 6.97 µM] and -1.03% [at 15.8 µM] | activity change, negative = cytotoxicity [2] -20.8% [at 8.39 µM] | caspase activation [3] 1.19% [at 8.39 µM] and -0.361% [at 19 µM] | caspase-3/7 activation [5] 0.759% [at 8.39 µM] and -0.715% [at 19 µM] | activity change, negative = cytotoxicity [6] -14.1% [at 8.39 µM] and -16.1% [at 19 µM] | activation [7] 3.19% [at 8.39 µM] and -3.77% [at 19 µM] | max activation [16] -1.5% | Potency [18] | activity change, negative = inhibition [11] 0.661% [at 6.97 µM] and 1.69% [at 15.8 µM]
